Assay results taken from PubChem BioAssay.
Potency and affinity values are given separately. Records with an inconclusive call do not appear. Calls of active or inactive are those of the source. Unless noted, no rule for the calls is given here.

Experiments:
[1] = cytotoxicity in PAX8-dependent RMG-1 cells, dose response, cell-based, cherry-pick (AID 687029;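 active = signal drop whose fitted half-maximal concentration is at most twice the top valid dose, in every test run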;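 also: cells exposed to compound for 96 hours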)
[2] = cytotoxicity in IOSE-T80 ovarian epithelial cells, dose response, selectivity assay for PAX8 inhibitor project, cell-based, cherry-pick (AID 687032;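 active = fitted half-maximal concentration for viability loss no higher than twice the top valid dose, in every repeat run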;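 also: cells exposed to compound for 96 h before reading; 0% = neutral control wells and -100% = 2 µM mitoxantrone kill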)
[3] = inhibitors of CMV-promoter luciferase reporter, dose response, counter-screen for Pax8 inhibitor project, cell-based, HEK293, luminescence, dry powder (AID 743020;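 active = signal-lowering compounds whose fitted half-maximal concentration is at or below twice the top tested dose in every run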;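 also: HEK293 cells stably expressing the CMV luciferase reporter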)
[4] = non-specific cell cytotoxicity, dose response, cytotoxicity control for PAX8 inhibitor project, plate reader, dry powder samples (AID 743021)
[5] = A2780 ovarian cancer cell cytotoxicity, dose response, cytotoxicity control, plate reader, dry powder samples (AID 743046);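 also: 0% = neutral control wells and -100% = cytotoxic reference compound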
[6] = IOSE-T80 ovarian epithelial cell cytotoxicity, dose response, cytotoxicity control for PAX8 inhibitor project, plate reader, dry powder samples (AID 743045);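 also: 0% = neutral control median and -100% = positive control median; more negative values mean more cell killing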
[7] = cytotoxicity in OVCAR8 ovarian cancer cells, dose response, PAX8 project, cell-based, plate reader, dry powder samples (AID 743197)
[8] = IGROV1 ovarian cancer cell cytotoxicity, dose response, PAX8 inhibitor project, plate reader, dry powder samples (AID 743043);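 also: more negative means fewer viable cells or more cytotoxicity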
[9] = NIH:OVCAR-3 ovarian cancer cell cytotoxicity, dose response, PAX8 inhibitor project, plate reader, dry powder samples (AID 743044); details: max activity: at 35 µM, hits give low values unless noted
[10] = HepG2 cell cytotoxicity, dose response, cytotoxicity control, plate reader, cherry-pick, antagonist series (AID 743416);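 also: 0% = neutral control wells and -100% = positive control wells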

Cc1ccccc1S(=O)(=O)N1C[C@@H]2N[C@H](C1)C2c1ccc(-c2cccc(C#N)c2)cc1 (some centres not stated)
inactive: outcome [1] | outcome [2] | outcome [3] | outcome [4] | outcome [5]

O=C(Nc1ccc(C(F)(F)F)cc1)N1C[C@@H]2N[C@H](C1)C2c1ccc(/C=C/c2ccccc2)cc1 (some centres not stated)
inactive: outcome [1] | outcome [2] | outcome [3] | outcome [4] | outcome [6] | outcome [7]

COc1cccc(S(=O)(=O)Nc2ccc3c(c2)[C@@H]2C[C@@H](CC(=O)NCc4ccc(Cl)cc4)O[C@@H](CO)[C@@H]2O3)c1
inactive: outcome [1] | outcome [2] | outcome [3] | outcome [4] | outcome [6] | outcome [5] | outcome [7]

COc1ccccc1S(=O)(=O)N(C)C[C@H]1Oc2cc(C#CCC3CCCC3)ccc2S(=O)(=O)N([C@@H](C)CO)C[C@@H]1C
inactive: outcome [1] | outcome [2] | outcome [3] | outcome [4] | outcome [6] | outcome [7]

Cc1cccc(S(=O)(=O)N2CCCCN3[C@H](CO)[C@H](c4ccc(C#CC(C)C)cc4)[C@H]3C2)c1
inactive: outcome [1] | outcome [2] | outcome [3] | outcome [4] | outcome [5]

Cc1noc(C)c1S(=O)(=O)Nc1ccc2c(c1)C(=O)N([C@H](C)CO)C[C@@H](C)[C@@H](CN(C)Cc1ccc(C(F)(F)F)cc1)OCCCC[C@H](C)O2
inactive: outcome [1] | outcome [2] | outcome [3] | outcome [4] | outcome [6] | outcome [5]

COc1ccccc1NC(=O)N1CCCCN2[C@@H](CO)[C@@H](c3ccc(-c4cccc(C)c4)cc3)[C@@H]2C1
inactive: outcome [1] | outcome [2] | outcome [3] | outcome [4] | outcome [5]

C[C@@H]1CCCCO[C@@H](CN(C)Cc2ccc3c(c2)OCO3)[C@@H](C)CN([C@@H](C)CO)C(=O)c2cc(NC(=O)Nc3ccc(C(F)(F)F)cc3)ccc2O1
inactive: outcome [1] | outcome [2] | outcome [3] | outcome [4] | outcome [6] | outcome [5]

O=C(Nc1cccc(F)c1)N1CCCCN2[C@@H](CO)[C@@H](c3ccc(-c4ccccc4F)cc3)[C@@H]2C1
inactive: outcome [1] | outcome [2] | outcome [3] | outcome [4] | outcome [6] | outcome [5] | outcome [7]

C[C@@H]1CN([C@@H](C)CO)S(=O)(=O)c2ccc(C#C[C@@H](C)O)cc2O[C@H]1CN(C)Cc1ccc(-c2ccccc2)cc1
inactive: outcome [1] | outcome [2] | outcome [3] | outcome [4] | outcome [6] | outcome [5] | outcome [7]

COc1cccc(S(=O)(=O)N2CC[C@@H]3[C@@H](CO)Nc4ccc(-c5ccccc5OC)cc4[C@@H]32)c1
inactive: outcome [1] | outcome [2] | outcome [3] | outcome [4] | outcome [5]

CCCC#Cc1ccc([C@@H]2[C@H](CO)N3CCCCN(S(=O)(=O)Cc4ccccc4)C[C@@H]23)cc1
inactive: outcome [1] | outcome [2] | outcome [3] | outcome [4] | outcome [6] | outcome [5] | outcome [7]

C[C@@H]1CN([C@H](C)CO)C(=O)c2cc(NC(=O)Nc3ccc(C(F)(F)F)cc3)ccc2O[C@@H](C)CCCCO[C@@H]1CN(C)Cc1ccc2c(c1)OCO2
inactive: outcome [1] | outcome [2] | outcome [3] | outcome [4] | outcome [6] | outcome [5]

O=C(Nc1ccccc1F)N1CCCCN2[C@@H](CO)[C@@H](c3ccc(/C=C/c4ccccc4)cc3)[C@@H]2C1
inactive: outcome [1] | outcome [2] | outcome [3] | outcome [4] | outcome [6] | outcome [5] | outcome [7]

O=C(C1CCCC1)N1CC[C@@H]2[C@H](CO)Nc3ccc(C4=CCCCC4)cc3[C@@H]21
inactive: outcome [1] | outcome [2] | outcome [3] | outcome [4] | outcome [6] | outcome [5]

C[C@H](CO)N1C[C@H](C)[C@H](CN(C)S(=O)(=O)c2ccc(Cl)cc2)OCc2ccccc2-c2c(n(C)c3ccccc23)C1=O
inactive: outcome [1] | outcome [2] | outcome [3] | outcome [4] | outcome [6] | outcome [5]

C[C@H](CO)N1C[C@H](C)[C@@H](CN(C)Cc2ccc(Oc3ccccc3)cc2)Oc2ccc(NS(=O)(=O)c3ccc(Cl)cc3)cc2CC1=O
inactive: outcome [1] | outcome [2] | outcome [3] | outcome [4] | outcome [6] | outcome [5]

O=C(C[C@H]1C[C@@H]2c3cc(NC(=O)Nc4ccc(C(F)(F)F)cc4)ccc3O[C@@H]2[C@@H](CO)O1)NCc1ccc(Cl)cc1
inactive: outcome [1] | outcome [2] | outcome [3] | outcome [4] | outcome [6] | outcome [5] | outcome [7]

O=C1CN(S(=O)(=O)Cc2ccccc2)C[C@@H]2[C@@H](c3ccc(C#CC4CC4)cc3)[C@@H](CO)N12
inactive: outcome [1] | outcome [2] | outcome [3] | outcome [4] | outcome [6] | activity change, negative = cytotoxicity [5] 19% [at 8 µM]

C[C@@H]1CN([C@H](C)CO)C(=O)c2cc(NC(=O)Nc3ccc(C(F)(F)F)cc3)ccc2O[C@@H](C)CCCCO[C@H]1CN(C)C(=O)c1ccccc1
inactive: outcome [1] | outcome [2] | outcome [3] | outcome [4] | outcome [5]

Cc1cccc(S(=O)(=O)N2CCCCN3[C@H](CO)[C@H](c4ccc(C#C[C@H](C)O)cc4)[C@H]3C2)c1
inactive: outcome [1] | outcome [2] | outcome [3] | outcome [4] | outcome [6] | outcome [5]

C[C@@H]1CN([C@@H](C)CO)C(=O)Cc2cc(NS(=O)(=O)c3cccs3)ccc2O[C@H]1CN(C)Cc1ccc(C(F)(F)F)cc1
inactive: outcome [1] | outcome [2] | outcome [3] | outcome [4] | outcome [6] | outcome [5] | outcome [7]

C[C@H](CO)N1C[C@H](C)[C@@H](CN(C)Cc2ccccc2)Oc2ccc(NC(=O)Nc3ccc(C(F)(F)F)cc3)cc2CC1=O
inactive: outcome [1] | outcome [2] | outcome [3] | outcome [4] | outcome [6] | outcome [5] | outcome [7]

C[C@H]1CCCCO[C@@H](CN(C)Cc2ccc(C(F)(F)F)cc2)[C@@H](C)CN([C@@H](C)CO)C(=O)c2cc(NS(=O)(=O)c3ccc(F)cc3)ccc2O1
inactive: outcome [1] | outcome [2] | outcome [3] | outcome [4] | outcome [6] | outcome [5]

Cc1ccc(S(=O)(=O)Nc2ccc3c(c2)C(=O)N([C@@H](C)CO)C[C@H](C)[C@@H](CN(C)Cc2ccc(C(F)(F)F)cc2)OCCCC[C@@H](C)O3)cc1
inactive: outcome [1] | outcome [2] | outcome [3] | outcome [4] | outcome [6] | outcome [5]

C[C@@H]1CN([C@@H](C)CO)C(=O)Cc2cc(NC(=O)Nc3ccc4c(c3)OCO4)ccc2O[C@H]1CN(C)CC1CCCCC1
inactive: outcome [1] | outcome [2] | outcome [3] | outcome [4] | outcome [6] | outcome [5] | outcome [7]

Cc1ccc(S(=O)(=O)N(C)C[C@H]2Oc3cc(C#Cc4ccncc4)ccc3S(=O)(=O)N([C@@H](C)CO)C[C@H]2C)cc1
inactive: outcome [1] | outcome [2] | outcome [3] | outcome [4] | outcome [5]

O=C(C[C@@H]1C[C@H]2c3cc(NS(=O)(=O)c4ccc(F)cc4)ccc3O[C@H]2[C@H](CO)O1)NCc1ccc(Cl)cc1
inactive: outcome [1] | outcome [2] | outcome [3] | outcome [4] | outcome [5]

C[C@H]1CCCCO[C@@H](CN(C)Cc2ccccc2)[C@@H](C)CN([C@@H](C)CO)C(=O)c2cc(NC(=O)Nc3ccc(C(F)(F)F)cc3)ccc2O1
inactive: outcome [1] | outcome [2] | outcome [3] | outcome [4] | outcome [6] | outcome [5]

Cc1ccc(S(=O)(=O)Nc2ccc3c(c2)C(=O)N([C@H](C)CO)C[C@@H](C)[C@@H](CN(C)Cc2ccc(C(F)(F)F)cc2)OCCCC[C@@H](C)O3)cc1
inactive: outcome [1] | outcome [2] | outcome [3] | outcome [4] | outcome [5]

C[C@@H]1CN([C@@H](C)CO)C(=O)Cc2cc(NC(=O)CCC(F)(F)F)ccc2O[C@H]1CN(C)Cc1ccc(Oc2ccccc2)cc1
inactive: outcome [1] | outcome [2] | outcome [3] | outcome [4] | outcome [6] | outcome [5] | outcome [7]

COc1cccc(-c2ccc3c(c2)[C@H]2[C@H](CCN2S(=O)(=O)c2ccccc2OC)[C@@H](CO)N3C)c1
inactive: outcome [1] | outcome [2] | outcome [3] | outcome [4] | outcome [6] | outcome [5]

C[C@H]1CCCCO[C@H](CN(C)C(=O)Nc2ccc(C(F)(F)F)cc2)[C@@H](C)CN([C@@H](C)CO)C(=O)c2cc(NC(=O)CCC(F)(F)F)ccc2O1
inactive: outcome [1] | outcome [2] | outcome [3] | outcome [4] | outcome [6] | outcome [5] | outcome [7]

C[C@@H]1CCCCO[C@H](CN(C)Cc2ccc(C(F)(F)F)cc2)[C@H](C)CN([C@H](C)CO)C(=O)c2cc(NC(=O)Cc3ccccc3)ccc2O1
inactive: outcome [1] | outcome [2] | outcome [3] | outcome [4] | outcome [6] | outcome [5]

C[C@@H]1CCCCO[C@@H](CN(C)Cc2ccc(C(F)(F)F)cc2)[C@H](C)CN([C@@H](C)CO)C(=O)c2cc(NC(=O)NC3CCCCC3)ccc2O1
inactive: outcome [1] | outcome [2] | outcome [3] | outcome [4] | outcome [6] | outcome [5]

C[C@@H]1CCCCO[C@H](CN(C)Cc2ccc(Cl)c(Cl)c2)[C@@H](C)CN([C@@H](C)CO)C(=O)c2cc(NC(=O)Cc3ccccc3)ccc2O1
inactive: outcome [1] | outcome [2] | outcome [3] | outcome [4] | outcome [6] | outcome [5]

Cc1ccc(S(=O)(=O)Nc2ccc3c(c2)CC(=O)N([C@@H](C)CO)C[C@@H](C)[C@H](CN(C)Cc2ccc(Cl)c(Cl)c2)O3)cc1
inactive: outcome [1] | outcome [2] | outcome [3] | outcome [4] | outcome [6] | outcome [5] | outcome [7]

O=C(NC1CCCCC1)N1C[C@@H]2N[C@H](C1)C2c1ccc(-c2ccc(F)cc2)cc1 (some centres not stated)
inactive: outcome [1] | outcome [2] | outcome [3] | outcome [4] | outcome [5]

C[C@H](CO)N1C[C@H](C)[C@@H](CN(C)Cc2ccc(C(F)(F)F)cc2)Oc2ccc(NS(=O)(=O)c3ccccc3)cc2CC1=O
inactive: outcome [1] | outcome [2] | outcome [3] | outcome [8] | outcome [6]

C[C@@H]1CCCCO[C@@H](CN(C)C(=O)c2ccccc2)[C@@H](C)CN([C@@H](C)CO)C(=O)c2cc(NC(=O)Nc3ccc(C(F)(F)F)cc3)ccc2O1
inactive: outcome [1] | outcome [2] | outcome [3] | outcome [8] | outcome [6] | outcome [5]

C[C@H](O)C#Cc1ccc2c(c1)O[C@@H](CN(C)Cc1ccc(-c3ccccc3)cc1)[C@@H](C)CN([C@H](C)CO)S2(=O)=O
inactive: outcome [1] | outcome [2] | outcome [3] | outcome [8] | max activity [9] -11.2% | outcome [6] | outcome [5]

CCCC#Cc1ccc([C@@H]2[C@H](C#N)N(S(=O)(=O)c3cccc(F)c3)[C@H]2CO)cc1
inactive: outcome [1] | outcome [2] | outcome [3] | outcome [8] | outcome [6] | outcome [7]

C[C@H](CO)N1C[C@H](C)[C@@H](CN(C)Cc2ccc(-c3ccccc3)cc2)Oc2ccc(NC(=O)C3CC3)cc2CC1=O
inactive: outcome [1] | outcome [2] | outcome [3] | outcome [8] | max activity [9] 42.3% [at 2.1 µM, hits give low values] | outcome [6] | outcome [5] | outcome [7]

C[C@@H]1CN([C@H](C)CO)C(=O)c2cc(NC(=O)Nc3ccc(C(F)(F)F)cc3)ccc2O[C@@H](C)CCCCO[C@@H]1CN(C)C(=O)NC1CCCCC1
inactive: outcome [1] | outcome [2] | outcome [3] | outcome [8] | outcome [6] | outcome [5] | outcome [7]

C[C@@H]1CN([C@H](C)CO)C(=O)c2cc(NC(=O)Nc3ccc(C(F)(F)F)cc3)ccc2O[C@@H](C)CCCCO[C@@H]1CN(C)Cc1ccncc1
inactive: outcome [1] | outcome [2] | outcome [3] | outcome [4] | outcome [7]

COc1ccc(-c2csc3ncnc(Sc4nnnn4C)c23)cc1
inactive: outcome [1] | outcome [2] | outcome [3] | outcome [4] | outcome [10]

O=C(Nc1ccccc1)N1CCCCN2[C@H](CO)[C@H](c3ccc(C#Cc4ccccc4)cc3)[C@H]2C1
inactive: outcome [1] | outcome [2] | outcome [3] | outcome [8] | outcome [6] | outcome [5] | outcome [7]
